# Measured values: PubChem BioAssay (NCATS)
# Results filed as inconclusive are left out. Where a call stands in place of a potency, no number is given. Activity calls are given as the source filed them. Unless noted, calls follow the shape of the dose curve; as a rule, active = well fitted curve in the direction sought with a large enough effect; inconclusive = small, poorly fitted or top-dose-only effect, or another doubt; inactive = no such curve, though single readings can be large; an effect the other way counts as inactive or inconclusive.
# How the values were obtained:
# [1] = Cell Viability - LYMP2-007 (AID 979);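 also: cells exposed to compound for 24 h before reading; nearly all actives have a fitted effect of over 60% in size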
# Summary of the method: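 Cells are seeded at 2500 per well and rested 5 hr. Compounds are then added over a concentration series for 24 hr at 37 C. CellTiter-Glo is added for 30 min at room temperature before luminescence reading.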
# [2] = Cell Viability - LYMP2-008 (AID 980);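 also: cells exposed to compound for 24 h at 37 °C; nearly all actives have a fitted effect of over 60% in size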
# Summary of the method: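 Cells seeded at 2500/well and rested 5 hr at 37 C; compounds added over a concentration range and incubated 24 hr at 37 C; CellTiter-Glo added, 30 min at room temperature; luminescence read and AC50 fitted with Hill model.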
# [3] = Cell Viability - LYMP2-010 (AID 981);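 also: cells exposed to compound for 24 hours at 37 °C; nearly all actives have a fitted effect of over 55% in size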
# Summary of the method: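 Steps: seed 2500 LYMP2-010 cells per well; incubate 5 hr at 37 C; add compound; incubate 24 hr at 37 C; add CellTiter-Glo, wait 30 min at room temperature; read luminescence. Concentration-response fitted to Hill equation for AC50.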
# [4] = Cell Viability - LYMP2-012 (AID 982);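 also: cellular ATP by luciferase luminescence where a drop means cytotoxicity; cells exposed to compound for one day before reading; nearly all actives have a fitted effect of over 55% in size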
# [5] = Cell Viability - LYMP2-014 (AID 983);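 also: cells exposed to compound for 24 h at 37 °C; nearly all actives have a fitted effect of over 50% in size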
# Summary of the method: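 Cells are plated at 2500/well and left 5 hr at 37 C. Compounds are added across a concentration range and incubated 24 hr at 37 C in complete medium. CellTiter-Glo is added, and luminescence is read after 30 min at room temperature.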
# [6] = Cell Viability - LYMP2-018 (AID 985);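 also: compound exposure lasted 24 hr at 37 °C; nearly all actives have a fitted effect of over 50% in size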
# Summary of the method: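 Seed 2500 lymphoblastoid cells per well, incubate 5 hr at 37 C, add compound and incubate 24 hr at 37 C, add CellTiter-Glo, wait 30 min at room temperature, then read luminescence.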
# [7] = Cell Viability - LYMP2-020 (AID 986);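 also: cells exposed to compound for 24 h at 37 °C; nearly all actives have a fitted effect of over 55% in size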
# Summary of the method: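 Seed 2500 cells per well and incubate 5 hr at 37 C. Add compounds at a concentration series and incubate 24 hr at 37 C. Add CellTiter-Glo, wait 30 min at RT, read luminescence, and fit a Hill curve for AC50.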
# [8] = Cell Viability - LYMP2-022 (AID 987); also: nearly all actives have a fitted effect of over 55% in size
# Summary of the method: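 Cells were seeded at 2500 per well, rested 5 hr at 37 C, and treated with titrated compounds for 24 hr at 37 C. Cellular ATP was then quantified by luciferase luminescence, and AC50 values were derived from Hill-modelled concentration-response curves.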
# [9] = Cell Viability - LYMP2-024 (AID 988); also: nearly all actives have a fitted effect of over 60% in size
# Summary of the method: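 qHTS cytotoxicity, human lymphoblastoid line, complete medium; 24 h cpd treatment, 37 C; CellTiter-Glo ATP luminescence readout; tetraoctylammonium bromide positive control; AC50 via Hill fit.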
# [10] = Cell Viability - LYMP2-026 (AID 989);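 also: cells exposed to compound for 24 h at 37 °C; nearly all actives have a fitted effect of over 50% in size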
# Summary of the method: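 Cells are seeded at 2500 per well and held 5 hr at 37 C. Compounds are added in concentration series for 24 hr, then CellTiter-Glo reagent is applied and luminescence read.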
# [11] = target: Alpha-galactosidase A (Homo sapiens) (UniProt P06280); assay: Counterscreen for Glucocerebrosidase Inhibitors: qHTS Assay for Human alpha-Galactosidase at pH 4.5 (AID 992)
# Alpha-galactosidase A (Homo sapiens), sequence (P06280 whole entry, looked up): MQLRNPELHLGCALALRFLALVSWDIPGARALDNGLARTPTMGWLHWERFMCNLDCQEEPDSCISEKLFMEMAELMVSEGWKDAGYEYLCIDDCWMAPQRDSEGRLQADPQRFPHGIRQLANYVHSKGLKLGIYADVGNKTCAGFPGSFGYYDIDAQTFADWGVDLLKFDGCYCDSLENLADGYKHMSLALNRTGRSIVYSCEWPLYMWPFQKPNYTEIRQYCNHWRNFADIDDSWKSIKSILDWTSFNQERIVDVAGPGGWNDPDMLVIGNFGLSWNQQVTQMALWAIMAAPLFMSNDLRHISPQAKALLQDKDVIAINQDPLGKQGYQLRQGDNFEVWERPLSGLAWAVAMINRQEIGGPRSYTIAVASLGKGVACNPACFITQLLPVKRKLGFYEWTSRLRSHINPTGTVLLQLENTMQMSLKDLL
# Summary of the method: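 Fluorogenic 1536-well qHTS at pH 4.5 (citrate, Tween-20): 2 nM enzyme, 80 uM 4-MU-alpha-galactoside, 20 min room temperature, NaOH/glycine stop. Titration 0.7 nM to 77 uM, data normalized to no-enzyme and full-activity controls, Hill-fitted AC50.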
# [12] = Cell Viability - LYMP1-002 - Assay at 24 hr (AID 993)
# Summary of the method: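 Acute toxicity is measured as concentration-dependent loss of cellular ATP in a human lymphoblastoid line (Coriell LYMP1-002) after 24 h treatment in complete medium. ATP is quantified by luciferase luminescence and AC50 derived by Hill modelling.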
# [13] = Cell Viability - LYMP1-002 - Assay at 40 hr (AID 994); also: nearly all actives have a fitted effect of over 60% in size
# Summary of the method: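 Cells are plated at 2500 per well and rested 5 hr at 37 C. Compounds are added and incubated 40 hr at 37 C. CellTiter-Glo reagent is added for 30 min at room temperature before luminescence is read.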
# [14] = target: alpha-glucosidase (Oryza sativa, rice) (UniProt Q653V4); assay: Counterscreen for Glucocerebrosidase Inhibitors: qHTS Assay for Rice alpha-Glucosidase at pH 5.0 (AID 997)
# Summary of the method: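 Endpoint fluorogenic assay at pH 5.0: compounds (0.7 nM to 77 uM) titrated against 4 nM rice enzyme and 400 uM 4-MU-alpha-glucoside for 20 min at room temperature; NaOH/glycine stop, read ex 365/em 440 nm, Hill-fitted AC50.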
# [15] = target: Alpha-galactosidase (Coffea arabica) (UniProt Q42656); assay: Counterscreen for Glucocerebrosidase Inhibitors: qHTS Assay for Coffee Bean alpha-Galactosidase at pH 5.9 (AID 998)
# Alpha-galactosidase (Coffea arabica), sequence (Q42656 whole entry, looked up): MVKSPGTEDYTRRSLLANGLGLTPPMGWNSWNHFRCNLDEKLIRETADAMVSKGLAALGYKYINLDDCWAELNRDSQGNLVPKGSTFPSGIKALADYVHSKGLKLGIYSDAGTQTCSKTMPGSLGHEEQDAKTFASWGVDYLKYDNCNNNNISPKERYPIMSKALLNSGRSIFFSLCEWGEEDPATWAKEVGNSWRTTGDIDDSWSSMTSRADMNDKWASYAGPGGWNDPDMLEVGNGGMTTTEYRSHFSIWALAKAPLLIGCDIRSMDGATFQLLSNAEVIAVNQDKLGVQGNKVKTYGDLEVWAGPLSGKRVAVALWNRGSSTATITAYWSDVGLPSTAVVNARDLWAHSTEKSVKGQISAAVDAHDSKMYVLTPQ
# Summary of the method: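 In 50 mM citric acid pH 5.9 with 0.005% Tween-20, coffee bean enzyme hydrolyses 80 uM 4-MU alpha-D-galactopyranoside over 20 min at RT. Activity is normalized to controls; AC50 comes from Hill-modelled concentration-response data.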
# [16] = Validation of Assay for Modulators of Lamin A Splicing (AID 1459; active = well fitted curve in the direction sought with a large enough effect in the signal ratio; the % refers to the signal ratio;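 also: cells exposed to compound for two days before reading; ratio rise marks activators and ratio drop marks inhibitors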)
# Summary of the method: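 Splicing correction is reported by an EGFP-containing lamin A minigene in stably transfected S3 HeLa cells, while DsRed2 controls for viability and nonspecific signal. Cells are exposed to compounds for 48 hrs before the GFP over RFP ratio is taken.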
# [17] = qHTS Assay for Lipid Storage Modulators (AID 1519; calls by dose curve); settings: Drosophila S3 cells, BODIPY lipid droplet/cell ratio, laser cytometry, cells loaded with oleic acid; for activity change, negative = inhibition: at 57.5 µM (top of the series)
# Summary of the method: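 Cells seeded at 5,000 per well were treated with compounds over a concentration series and loaded with oleic acid (400 uM, as added). Lipid droplet fluorescence (488 nm excitation, 500-530 nm channel) was read by laser-scanning cytometry and normalized to 20 uM Triacsin C.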
# [18] = target: DNA repair nuclease/redox regulator APEX1 (Homo sapiens) (UniProt P27695); assay: qHTS Validation Assay for Inhibitors of the Human Apurinic/apyrimidinic Endonuclease 1 (APE1) (AID 1705;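 also: TAMRA fluorescence gain over two minutes as APE1 cuts a quenched THF abasic duplex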)
# DNA repair nuclease/redox regulator APEX1 (Homo sapiens), sequence (P27695 whole entry, looked up): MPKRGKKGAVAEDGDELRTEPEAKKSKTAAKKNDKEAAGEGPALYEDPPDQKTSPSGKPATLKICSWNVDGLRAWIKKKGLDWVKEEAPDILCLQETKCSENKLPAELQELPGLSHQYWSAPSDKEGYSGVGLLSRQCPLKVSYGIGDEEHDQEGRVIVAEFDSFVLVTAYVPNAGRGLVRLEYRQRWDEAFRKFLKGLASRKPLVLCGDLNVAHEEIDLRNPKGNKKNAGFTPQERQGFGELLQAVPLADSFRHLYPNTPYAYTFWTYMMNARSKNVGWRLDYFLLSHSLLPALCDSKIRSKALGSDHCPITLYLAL
# Summary of the method: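 Endonuclease activity of human APE1 is followed as dequenching when the enzyme incises a tetrahydrofuran abasic site in a short duplex labelled 5'-TAMRA/3'-BHQ-2 (50 nM final), after 15 min enzyme–compound preincubation at room temperature.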
# [19] = Counterscreen for APE1 Inhibitors: Fluorescent Dye Displacement Validation Assay (AID 1707)
# Summary of the method: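 Counterscreen flags promiscuous DNA binders: compounds displacing ThO from duplex DNA (abasic THF site, 50 nM) reduce 540 nm emission (480 nm excitation). ThO 250 nM final; Tris-HCl pH 7.5 with NaCl, MgCl2 and Tween-20.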
# [20] = target: Endonuclease 4 (Escherichia coli (strain K12)) (UniProt P0A6C1); assay: Counterscreen for APE1 Inhibitors: qHTS Validation Assay for Inhibitors of Endonuclease IV (AID 1708)
# Summary of the method: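 Enzyme (2 nM) + compound, 15 min RT; add 50 nM TAMRA/BHQ-2 THF-site dsDNA; kinetic read ex525/em598, 3 reads/60 s; activity = read 3 − read 1. Buffer Tris pH 7.5, 50 mM NaCl, 2 mM MgCl2, DTT, Tween-20.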
# [21] = measured here: cell count channel max response
# [22] = measured here: lipid channel max response
structure (smiles),measurement,setting,value
NNC(N)=O,Potency,[1],inactive
same,Potency,[2],inactive
same,Potency,[3],inactive
same,Potency,[4],inactive
same,Potency,[5],inactive
same,Potency,[6],inactive
same,Potency,[7],inactive
same,Potency,[8],inactive
same,Potency,[9],inactive
same,Potency,[10],inactive
same,outcome,[11],inactive
same,Potency,[12],inactive
same,Potency,[13],inactive
same,outcome,[14],inactive
same,outcome,[15],inactive
same,outcome,[16],inactive
same,"activity change, negative = inhibition",[17],1.16% (inactive)
same,max response,[17]; [21],-7.78%
same,max response,[17]; [22],-7.06%
same,Potency,[18],inactive
same,Potency,[19],inactive
N[C@@H](Cn1oc(=O)[nH]c1=O)C(=O)O,outcome,[11],inactive
same,outcome,[14],inactive
same,outcome,[15],inactive
same,outcome,[16],inactive
same,"activity change, negative = inhibition",[17],3.82% (inactive)
same,max response,[17]; [21],22.6%
same,max response,[17]; [22],26.9%
same,Potency,[18],inactive
same,Potency,[19],inactive
same,Potency,[20],inactive
Nc1ccc(CCN2CCN(c3cccc(C(F)(F)F)c3)CC2)cc1,outcome,[11],inactive
same,outcome,[14],inactive
same,outcome,[15],inactive
same,outcome,[16],inactive
same,"activity change, negative = inhibition",[17],2.29% (inactive)
same,max response,[17]; [21],-6.99%
same,max response,[17]; [22],-6.09%
same,Potency,[18],inactive
same,Potency,[19],inactive
NCC(CP(=O)(O)O)c1ccc(Cl)cc1 (stereo unspecified),outcome,[16],inactive
same,"activity change, negative = inhibition",[17],-3.32% (inactive)
same,max response,[17]; [21],-42.3%
same,max response,[17]; [22],-42.6%
same,Potency,[18],inactive
same,Potency,[19],inactive
